# Assay results taken from paper PMC4336329 (PLoS ONE, 2015).
# Among all 310,000 compounds or so, about 14,000 (4.5%) showed an effect of 50% or more. The effect is printed as a negative number. The entries come from a sample that favours strong results as a whole.
# Target: human ether-à-go-go-related gene (hERG) potassium channel (human, UniProt Q12809)
# Experiment: primary screen, population patch clamp on CHO cells stably expressing hERG; higher = less effect of the substance
# 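Also: peak tail current of the secondary pulse compared with the same well before compound.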
# human ether-à-go-go-related gene (hERG) potassium channel, sequence (Q12809 whole entry, looked up): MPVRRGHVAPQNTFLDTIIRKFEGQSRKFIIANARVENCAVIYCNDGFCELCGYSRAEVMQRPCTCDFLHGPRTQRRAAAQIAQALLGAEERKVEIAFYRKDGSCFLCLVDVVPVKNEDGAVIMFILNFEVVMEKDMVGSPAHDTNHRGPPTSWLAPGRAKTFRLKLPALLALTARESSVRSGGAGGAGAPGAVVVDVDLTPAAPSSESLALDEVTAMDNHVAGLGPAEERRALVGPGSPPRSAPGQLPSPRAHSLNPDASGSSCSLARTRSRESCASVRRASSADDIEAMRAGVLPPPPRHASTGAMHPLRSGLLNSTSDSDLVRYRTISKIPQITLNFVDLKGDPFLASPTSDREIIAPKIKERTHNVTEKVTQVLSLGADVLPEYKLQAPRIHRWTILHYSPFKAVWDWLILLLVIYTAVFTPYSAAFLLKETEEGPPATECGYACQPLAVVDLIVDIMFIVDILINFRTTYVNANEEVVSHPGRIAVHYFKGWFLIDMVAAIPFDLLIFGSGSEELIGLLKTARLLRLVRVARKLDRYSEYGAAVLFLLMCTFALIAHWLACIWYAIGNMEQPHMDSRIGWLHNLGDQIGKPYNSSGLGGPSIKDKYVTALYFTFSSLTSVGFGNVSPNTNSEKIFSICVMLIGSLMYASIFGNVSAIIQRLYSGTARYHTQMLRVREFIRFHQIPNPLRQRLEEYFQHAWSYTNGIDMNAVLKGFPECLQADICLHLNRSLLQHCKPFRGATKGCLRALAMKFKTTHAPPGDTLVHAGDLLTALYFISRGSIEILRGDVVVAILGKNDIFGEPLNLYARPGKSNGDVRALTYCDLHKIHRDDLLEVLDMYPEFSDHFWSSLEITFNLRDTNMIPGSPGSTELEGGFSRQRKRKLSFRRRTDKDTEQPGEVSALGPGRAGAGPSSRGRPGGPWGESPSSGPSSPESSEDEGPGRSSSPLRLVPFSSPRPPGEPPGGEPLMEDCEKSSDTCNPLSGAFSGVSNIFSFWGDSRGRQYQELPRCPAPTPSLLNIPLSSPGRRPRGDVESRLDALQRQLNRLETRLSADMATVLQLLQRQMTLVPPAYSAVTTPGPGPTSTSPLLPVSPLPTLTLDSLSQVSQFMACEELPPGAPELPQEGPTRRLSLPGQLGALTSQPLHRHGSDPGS
row,Compound,"hERG current change (%, negative = inhibition) at 10uM [%]"
1,COC(=O)c1ccc(-c2noc(CN(C)CC3CCCCO3)n2)cc1 (centres unmarked),11.3
2,Cc1ccc(-n2cc(CN(C)CCc3cn[nH]c3)c(-c3cccc(C)c3)n2)cc1,-68
3,COc1ccccc1NC(=O)N1CCC(C(=O)c2ccc(Cl)cc2)CC1,-72.7
4,CCn1c(SCC(=O)Nc2cccc(NC(C)=O)c2)nnc1-c1ccco1,14.8
5,CCN1CCN(C(=O)N2CCOCC2)CC1,15.5
6,Cl.Nc1ccc(N2CCN(CCCCN3C(=O)C4CCCN4C3=O)CC2)cc1.O (centres unmarked),-9.33
7,CC(NC(=O)CN(C)Cc1ccc(Br)cc1)c1ccccc1 (centres unmarked),-19.3
8,COc1ccc(S(=O)(=O)N2CCN(c3ccccc3OC)CC2)cc1C(=O)N1CCCCC1,7.51
9,CCN(c1ccccc1)S(=O)(=O)c1ccc(C(=O)NCC2(N(C)C)CCCCC2)cc1,-57.8
10,CN1CCNC(=O)C1CC(=O)N1CC=C(c2ccc(F)cc2)CC1 (centres unmarked),-3.88
11,CCCN(Cc1nnc(-c2ccccc2Cl)o1)C(=O)COc1ccc(Cl)cc1,-60.5
12,CC1(c2ccccc2)NC(=O)N(CC(=O)Nc2ccc(Cl)c(S(=O)(=O)N3CCCCC3)c2)C1=O (centres unmarked),-8.09
13,O=C(Nc1ccc(Cl)cc1)N(C1=NCCC1)c1ccc(OC(F)F)cc1,-8.02
14,CCN1CCN(C(=O)C2COc3ccccc3O2)CC1 (centres unmarked),-7.48
15,O=C(Cc1ccccc1)Nc1ccc(N2CCOCC2)cc1N1CCOCC1,-0.646
16,CCCC[C@@H]1CNC(=S)N1CCCC,11
17,c1csc(CNc2nc3ccccc3n2CCN2CCOCC2)c1,-28
18,CNC(=O)c1ccsc1NC(=O)CS(=O)(=O)c1ccc(Cl)cc1,-38.6
19,Cc1nc(CC(=O)N2CCN(S(=O)(=O)c3ccccc3C#N)CC2)cs1,10.3
20,C/C(=N\NC(=S)NC1CCCCC1)c1c(F)cccc1F,-35
21,CCC(C)(C)C1CCC2(CC1)NC(=O)N(CC(=O)NCCc1c[nH]c3ccccc13)C2=O (centres unmarked),-20.3

row,Compound,"hERG current change (%, negative = inhibition) at 10uM [%]"
1,Cc1ccc(CC(=O)N(C)CC(=O)N(CC(C)C)c2c(N)n(CC(C)C)c(=O)[nH]c2=O)cc1C,-2.54
2,CCc1ccc(Sc2cc(C(=O)NCCN3CCOCC3)c3ccccc3n2)cc1,-56.2
3,COc1cccc(C(=O)COc2ccc3c(C)cc(=O)oc3c2)c1,-70.8
4,NS(=O)(=O)c1ccc(CCNc2nc(CN3CCCCC3)nc3sc4c(c23)CCC4)cc1,-72.9
5,COc1ccc2oc(C(=O)c3ccccc3)c(N)c2c1,4.76
6,Cc1ccc(CNC(=O)C(c2ccccc2)c2ccccc2)cc1,-64
7,Cc1cc(-c2nnc3n2N=C(c2ccc(-c4ccccc4)cc2)CS3)n[nH]1,-15.7
8,COc1cc(C(=O)Nc2c(C(=O)N3CCOCC3)oc3ccccc23)cc(OC)c1OC,-10
9,O=C(NCCN1CCOCC1)c1cc2c(=O)n3ccccc3nc2n1Cc1ccccc1,-5.9
10,COC(=O)c1cc2occc2n1CC(=O)Nc1ccc(OC)c(OC)c1OC,0.151
11,CCn1cc(C(=O)N2CCN(c3ccc(C(C)=O)cc3)CC2)c2cc(OC)c(OC)cc2c1=O,-44.3
12,COc1ccc(N2CCN(C3CC(=O)N(c4ccc5c(c4)OCCO5)C3=O)CC2)cc1 (centres unmarked),-2.06
13,Cc1ccc2nc(N3CCN(C(=O)c4ccc(F)cc4)CC3)c(C#N)cc2c1,-73.6
14,O=C(COC(=O)c1ccc(F)cc1F)NCCNC(=O)COC(=O)c1ccc(F)cc1F,16.8
15,CCN(CC)Cc1c(C(=O)N2CCc3ccccc3C2)nc2ccc(Cl)cn12,-13.1
16,CN(C)CCCNC1=CC(=O)CC(c2ccccc2)C1 (centres unmarked),3.58
17,CC(=O)c1ccc(OCC(C)Oc2ccc(C#N)cc2)cc1 (centres unmarked),-62.8
18,O=C1OCCN1CCNCc1cn(-c2ccc(F)cc2)nc1-c1ccccc1Cl,-45.2
19,COc1ccc(Cc2noc(CN(C)CC3CCN(Cc4ccccc4)CC3)n2)cc1OC,-22.9
20,O=C(NCCN1CCN(C(=O)c2cccc(Br)c2)CC1)C(=O)Nc1ccc(Br)cc1,-42.1
